Results from PubChem BioAssay AID1159580 (chemical genetic matrix, 2015).
Screen size: about 5,500 compounds; about 2,000 (36%) were called active. Inconclusive results (about 18%) are left out. Rule as the data show it: active = normalized growth mostly below about 0.91 (no sharp cut-off); inconclusive = no clear call, values can overlap the other calls; inactive = mostly above about 0.92. This is one part of the list.

Assay: chemical genetic growth profiling, strain panel (AID 1159580);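 also: tested at 20 µM; growth read once vehicle control cultures reached saturation at 30 °C; 1 = growth at the plate median or of vehicle wells; lower values mean less growth of the strain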
Details: S. cerevisiae deletion strains, growth OD
[1] = locus YAL021C, strain ccr4, stronger effect = lower value
[2] = locus YAL026C, strain drs2, stronger effect = lower value
[3] = locus YAL030W, strain snc1, stronger effect = lower value
[4] = locus YBL061C, strain skt5, stronger effect = lower value
[5] = locus YBR009C, strain hhf1, stronger effect = lower value
[6] = locus YBR023C, strain chs3, stronger effect = lower value
[7] = locus YBR171W, strain sec66, stronger effect = lower value
[8] = locus YBR231C, strain swc5, stronger effect = lower value
[9] = locus YBR279W, strain paf1, stronger effect = lower value
[10] = locus YCL011C, strain gbp2, stronger effect = lower value
[11] = locus YCL016C, strain dcc1, stronger effect = lower value
[12] = locus YCL061C, strain MRC1, stronger effect = lower value
[13] = locus YCL069W, strain vba3, stronger effect = lower value
[14] = locus YCR088W, strain abp1, stronger effect = lower value
[15] = locus YDL005C, strain med2, stronger effect = lower value
[16] = locus YDL040C, strain nat1, stronger effect = lower value
[17] = locus YDR001C, strain nth1, stronger effect = lower value
[18] = locus YDR069C, strain doa4, stronger effect = lower value
[19] = locus YDR137W, strain rgp1, stronger effect = lower value
[20] = locus YDR159W, strain sac3, stronger effect = lower value
[21] = locus YDR297W, strain sur2, stronger effect = lower value
[22] = locus YDR334W, strain swr1, stronger effect = lower value
[23] = locus YDR335W, strain msn5, stronger effect = lower value
[24] = locus YDR392W, strain spt3, stronger effect = lower value
[25] = locus YEL003W, strain gim4, stronger effect = lower value
[26] = locus YEL037C, strain rad23, stronger effect = lower value
[27] = locus YEL061C, strain CIN8 (second series), stronger effect = lower value
[28] = locus YER015W, strain faa2, stronger effect = lower value
[29] = locus YER016W, strain bim1, stronger effect = lower value
[30] = locus YER111C, strain swi4, stronger effect = lower value
[31] = locus YER155C, strain BEM2 (second series), stronger effect = lower value
[32] = locus YFR010W, strain ubp6, stronger effect = lower value
[33] = locus YGL167C, strain pmr1, stronger effect = lower value
[34] = locus YGL173C, strain kem1, stronger effect = lower value
[35] = locus YGL227W, strain vid30, stronger effect = lower value
[36] = locus YGL240W, strain doc1, stronger effect = lower value
[37] = locus YGL253W, strain hxk2, stronger effect = lower value
[38] = locus YHR013C, strain ard1, stronger effect = lower value
[39] = locus YHR027C, strain rpn1, stronger effect = lower value
[40] = locus YHR030C, strain SLT2, stronger effect = lower value
[41] = locus YHR079C, strain IRE1, stronger effect = lower value
[42] = locus YHR142W, strain chs7, stronger effect = lower value
[43] = locus YJL092W, strain hpr5, stronger effect = lower value
[44] = locus YJL095W, strain BCK1 (second series), stronger effect = lower value
[45] = locus YJL095W, strain BCK1, stronger effect = lower value
[46] = locus YJL115W, strain asf1, stronger effect = lower value
[47] = locus YJL129C, strain trk1, stronger effect = lower value
[48] = locus YJL154C, strain vps35, stronger effect = lower value
[49] = locus YJL164C, strain tpk1, stronger effect = lower value
[50] = locus YJL166W, strain qcr8, stronger effect = lower value
[51] = locus YJL187C, strain SWE1, stronger effect = lower value
[52] = locus YJR066W, strain TOR1, stronger effect = lower value
[53] = locus YKL160W, strain elf1, stronger effect = lower value
[54] = locus YKR026C, strain gcn3, stronger effect = lower value
[55] = locus YKR091W, strain srl3, stronger effect = lower value
[56] = locus YLL001W, strain dnm1, stronger effect = lower value
[57] = locus YLL026W, stronger effect = lower value
[58] = locus YLL041C, strain sdh2, stronger effect = lower value
[59] = locus YLR027C, strain aat2, stronger effect = lower value
[60] = locus YLR113W, strain HOG1, stronger effect = lower value
[61] = locus YLR221C, strain rsa3, stronger effect = lower value
[62] = locus YLR258W, strain gsy2, stronger effect = lower value
[63] = locus YLR262C, strain YPT6 (second series), stronger effect = lower value
[64] = locus YLR320W, strain mms22, stronger effect = lower value
[65] = locus YLR342W, strain FKS1, stronger effect = lower value
[66] = locus YLR357W, strain rsc2, stronger effect = lower value
[67] = locus YLR370C, strain arc18, stronger effect = lower value
[68] = locus YLR384C, strain iki3, stronger effect = lower value
[69] = locus YML120C, strain ndi1, stronger effect = lower value
[70] = locus YMR058W, strain fet3, stronger effect = lower value
[71] = locus YMR125W, strain sto1, stronger effect = lower value
[72] = locus YMR129W, stronger effect = lower value
[73] = locus YMR205C, strain PFK2, stronger effect = lower value
[74] = locus YMR231W, strain pep5, stronger effect = lower value
[75] = locus YNL071W, strain lat1, stronger effect = lower value
[76] = locus YNL183C, strain NPR1, stronger effect = lower value
[77] = locus YNL209W, strain ssb2, stronger effect = lower value
[78] = locus YNL248C, strain rpa49, stronger effect = lower value
[79] = locus YNL322C, strain KRE1 (second series), stronger effect = lower value
[80] = locus YNR049C, strain mso1, stronger effect = lower value
[81] = locus YOR001W, strain rrp6, stronger effect = lower value
[82] = locus YOR070C, strain gyp1, stronger effect = lower value
[83] = locus YOR080W, strain dia2, stronger effect = lower value
[84] = locus YOR083W, strain WHI5, stronger effect = lower value
[85] = locus YOR106W, strain vam3, stronger effect = lower value
[86] = locus YOR231W, strain MKK1, stronger effect = lower value
[87] = locus YOR265W, strain rbl2, stronger effect = lower value
[88] = locus YOR270C, strain vph1, stronger effect = lower value
[89] = locus YOR290C, strain snf2, stronger effect = lower value
[90] = locus YPL051W, strain arl3, stronger effect = lower value
[91] = locus YPL078C, strain atp4, stronger effect = lower value
[92] = locus YPL106C, strain sse1, stronger effect = lower value
[93] = locus YPL240C, strain hsp82, stronger effect = lower value
[94] = locus YPL256C, strain CLN2, stronger effect = lower value

Measured: normalized growth

NC(=O)C(c1ccccc1)(c1ccccc1)C1CCN(CCc2ccc3c(c2)CCO3)C1 (stereo not given)
inactive: [1] 1.01 | [2] 1.02 | [3] 1.03 | [4] 1.01 | [5] 1.04 | [6] 1.02 | [7] 1.04 | [8] 0.976 | [9] 1.02 | [10] 1.03 | [11] 1.03 | [12] 1.02 | [13] 1.02 | [14] 1.02 | [15] 1.02 | [16] 1.03 | [17] 1.02 | [18] 1.04 | [19] 1.1 | [20] 1.03 | locus YDR195W, strain ref2 1.04 | [21] 1.02 | [22] 1.03 | [23] 1.01 | [24] 0.996 | [25] 1.03 | [26] 1.02 | [27] 1.01 | [28] 1.02 | [29] 1.04 | [30] 1.02 | [31] 1.04 | [32] 1.02 | [33] 1.02 | [34] 1.02 | [35] 1.01 | [36] 1.01 | [37] 1.02 | [38] 1.01 | [39] 1.03 | [40] 1.05 | [41] 1.05 | [42] 1 | [43] 1.01 | [44] 1.03 | [45] 0.986 | [46] 1.02 | [47] 0.999 | [48] 1.03 | [49] 1.04 | [50] 1.03 | [51] 1.02 | [52] 0.997 | [53] 1.02 | [54] 1.02 | [55] 1.02 | [56] 1.03 | [57] 1.02 | [58] 1.03 | [59] 1.03 | [60] 1.01 | [61] 1.02 | [62] 1.04 | [63] 1.08 | [64] 1.01 | [65] 1.02 | [66] 0.966 | [67] 1.01 | [68] 1.03 | [69] 1.01 | [70] 1.02 | [71] 1.01 | [72] 1.02 | [73] 1.03 | [74] 1.02 | [75] 1.01 | [76] 0.997 | [77] 1.02 | [78] 1.03 | [79] 1.04 | [80] 1.02 | [81] 1.03 | [82] 1.03 | [83] 1.01 | [84] 1 | [85] 1.01 | [86] 1.04 | [87] 1.05 | [88] 1.02 | [89] 1.08 | [90] 1.04 | [91] 1.01 | [92] 1.05 | [93] 1.03 | [94] 1.06

Nc1c(S(=O)(=O)O)cc(Nc2ccc(Nc3nc(Cl)nc(Nc4ccc(S(=O)(=O)O)cc4)n3)c(S(=O)(=O)O)c2)c2c1C(=O)c1ccccc1C2=O
inactive: locus YAL013W, strain DEP1, stronger effect = lower value 0.977 | locus YAL040C, strain CLN3, stronger effect = lower value 1.09 | locus YCL061C, strain MRC1 (second series), stronger effect = lower value 1.01 | locus YDR150W, strain NUM1, stronger effect = lower value 1.03 | locus YDR363W, strain ESC2, stronger effect = lower value 1.01 | locus YER002W, strain NOP16, stronger effect = lower value 1.03 | locus YGR078C, strain PAC10, stronger effect = lower value 1.04 | locus YMR307W, strain GAS1, stronger effect = lower value 1.05 | locus YNL128W, strain TEP1, stronger effect = lower value 1.03 | locus YNL175C, strain NOP13, stronger effect = lower value 1.03 | locus YNL197C, strain WHI3, stronger effect = lower value 1.04 | locus YNL224C, strain SQS1, stronger effect = lower value 1.04 | locus YNL322C, strain KRE1, stronger effect = lower value 1.01 | locus YOR083W, strain WHI5 (second series), stronger effect = lower value 1.04 | locus YPL241C, strain CIN2, stronger effect = lower value 1.02

CC(=O)O[C@H]1[C@@H]2[C@@H](OC(=O)Cc3ccccc3)[C@@H](C)C[C@]2(OC(C)=O)C(=O)/C(C)=C/[C@H]2[C@H](CC[C@@]13CO3)C2(C)C
inactive: [1] 0.975 | [2] 0.985 | [3] 0.986 | [4] 0.984 | [5] 1 | [6] 0.982 | [7] 0.976 | [8] 0.988 | [9] 0.983 | [10] 0.979 | [11] 0.989 | [12] 0.992 | [13] 0.991 | [14] 0.992 | [15] 0.976 | [16] 0.978 | [17] 0.985 | [18] 0.98 | [19] 0.85 | [20] 0.977 | locus YDR195W, strain ref2 1.01 | [21] 0.97 | [22] 0.934 | [23] 0.978 | [24] 0.84 | [25] 0.981 | [26] 0.987 | [27] 0.984 | [28] 0.989 | [29] 0.979 | [30] 0.992 | [31] 0.984 | [32] 0.977 | [33] 0.97 | [34] 0.958 | [35] 0.99 | [36] 0.99 | [37] 0.974 | [38] 0.926 | [39] 0.983 | [40] 0.988 | [41] 0.981 | [42] 0.958 | [43] 0.97 | [44] 0.977 | [45] 0.989 | [46] 0.969 | [47] 0.941 | [48] 0.993 | [49] 0.982 | [50] 0.981 | [51] 0.988 | [52] 0.963 | [53] 0.972 | [54] 0.982 | [55] 0.985 | [56] 0.98 | [57] 0.98 | [58] 0.97 | [59] 0.975 | [60] 0.966 | [61] 0.975 | [62] 0.986 | [63] 0.878 | [64] 0.971 | [65] 0.966 | [66] 1.03 | [67] 0.987 | [68] 0.983 | [69] 0.967 | [70] 0.98 | [71] 1 | [72] 0.989 | [73] 0.984 | [74] 0.993 | [76] 0.909 | [77] 0.989 | [78] 0.98 | [79] 0.981 | [80] 0.978 | [81] 0.955 | [82] 0.985 | [83] 0.974 | [84] 0.972 | [85] 0.951 | [86] 0.961 | [87] 0.983 | [88] 0.815 | [89] 0.929 | [90] 0.958 | [91] 0.978 | [92] 1 | [93] 0.966 | [94] 0.967
active: [75] 0.914
